# Screens from PubChem.
# Most compounds without a hit are left out; they make up all but 8.7% or so of the library.
# BAZ2B block = blocks human BAZ2B; Q9UIF8; AlphaScreen BAZ2B-H3K14Ac peptide displacement; Potency, µM (titrated, usually from 114 µM), actives largely listed as inhibitors; actives 4.4% (n = 360,000); further: nearly all actives have a fitted effect of over 60% in size
#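 AlphaScreen displacement of biotin-H3(5-23)K14Ac peptide (50 nM final) from BAZ2B (50 nM final) in PBS pH 7.4, 0.01% Tween-20; complex preformed 30 min RT, then compounds (top 110 uM) 30 min RT, beads 20 min dark.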
# JMJD2A Tudor = blocks the human JMJD2A Tudor domain | O75164 | AlphaScreen JMJD2A-Tudor / H3K4me3 peptide binding | Potency, µM (titrated, usually from 114 µM), actives largely listed as inhibitors | actives 4.4% (n = 390,000) | AID 504339; further: nearly all actives have a fitted effect of over 50% in size
# 12-LOX inh = blocks human arachidonate 12S-lipoxygenase; P18054; purified 12hLO, xylenol orange hydroperoxide absorbance; Potency, µM (doses to about 108 µM), hits mostly inhibitors; actives 1.1% (n = 580,000); AID 1671190
#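 Purified human 12hLO at 150 nM in 25 mM Hepes, 0.01% Triton X-100, pH 7.0, preincubated 15 min at room temperature with compound. Reaction started with 40 uM arachidonic acid, 30 min at room temperature. Hydroperoxide measured by Fe-xylenol orange, 573/405 nm absorbance ratio.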
# Sfp PPTase inh = Sfp phosphopantetheinyl transferase inhibition. actives 3.5% (n = 310,000). Potency, µM, hits mostly inhibitors. Biochemical Sfp PPTase activity, qHTS. AID 1490;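 further: the enzyme is Sfp with the accession as filed and its product quenches rhodamine fluorescence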
#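 After 15 min at room temperature with compound, 15 nM Sfp received 5 uM rhodamine-CoA plus 12.5 uM BHQ-2-ybbR (50 mM Hepes pH 7.6, 10 mM MgCl2). Rate came from the fluorescence difference over 30 min, ex 525/em 598 nm.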
# G9a inh = inhibitors of human histone lysine methyltransferase G9a. actives 8.8% (n = 350,000). Q96KQ7. Potency, µM (top dose mostly 102 µM), actives largely listed as inhibitors. G9a H3K9 monomethylation, AlphaScreen, 2 h; further: nearly all actives have a fitted effect of over 75% in size
# Target sequence (Q96KQ7 913-1193 limits assumed): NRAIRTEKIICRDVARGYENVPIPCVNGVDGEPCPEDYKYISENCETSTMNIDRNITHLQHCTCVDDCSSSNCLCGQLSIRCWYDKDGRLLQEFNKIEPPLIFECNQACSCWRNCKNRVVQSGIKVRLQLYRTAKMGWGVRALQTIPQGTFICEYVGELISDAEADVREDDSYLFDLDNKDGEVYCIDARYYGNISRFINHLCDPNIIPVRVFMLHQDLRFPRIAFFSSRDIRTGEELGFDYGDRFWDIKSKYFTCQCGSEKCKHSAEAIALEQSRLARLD
#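 G9a (20 nM) preincubated 15 min RT with compounds, then 500 nM biotinylated H3K9 peptide and 20 uM SAM added; 2 h RT reaction. Monomethyl-H3K9 product detected by AlphaScreen with anti-H3K9me1 antibody, streptavidin donor and anti-rabbit IgG acceptor beads.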
# HP1b binding inh = blocks HP1-beta chromodomain binding to methylated histone tails; P83916; AlphaScreen HP1-beta / biotin-H3K9me3 peptide binding; Potency, µM (doses to about 114 µM), usual class: inhibitors; actives 0.56% (n = 390,000); further: nearly all actives have a fitted effect of over 70% in size
# Target sequence (P83916 whole entry, looked up): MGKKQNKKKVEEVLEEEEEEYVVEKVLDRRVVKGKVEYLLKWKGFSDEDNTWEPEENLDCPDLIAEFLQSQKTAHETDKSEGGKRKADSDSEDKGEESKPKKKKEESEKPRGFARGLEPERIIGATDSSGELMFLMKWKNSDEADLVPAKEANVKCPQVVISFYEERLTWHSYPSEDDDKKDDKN
#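 AlphaScreen: HP1-beta (50 nM) preformed 30 min with biotin-H3(1-18)K9me3 peptide (50 nM) in PBS pH 7.4, 0.01% Tween-20. Compound added for 30 min at RT, then streptavidin donor/nickel chelate acceptor beads (10 ug/mL) for 30 min.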
# A number is an active result; – = inactive; ? = inconclusive; · = no result given; ! = a repeat was not active; [ ] = remark or other dose. The call rests on the fitted dose curve; in most records, active means well fitted curve in the direction sought with a large enough effect; inconclusive means small, poorly fitted or top-dose-only effect, or another doubt; inactive means no such curve, though single readings can be large; an effect the other way counts as inactive or inconclusive.
SMILES,BAZ2B block,JMJD2A Tudor,12-LOX inh,Sfp PPTase inh,G9a inh,HP1b binding inh
COCCOC(=O)C1=C(C)N=C2SC=C(CC(=O)N3CCCC3)N2C1c1cccc(F)c1 (centres undefined),·,·,–,·,·,·
CC(C)CCNCC(O)CON=C1c2ccccc2-c2ccccc21 (centres undefined),–,–,–,35µM,–,–
O=C(N/N=C/c1c(O)ccc2ccccc12)c1ccc[n+](CCO)c1,13µM,28µM,–,–,?,–
Cc1cccc(C)c1NC(=O)CN1C(=O)S/C(=C\c2cccn2-c2cccc(C(=O)O)c2)C1=O,79.4µM,50.1µM,–,–,?,–
Cc1ccccc1C(=O)NC(NC(=O)c1ccccc1C)c1ccccc1,·,·,–,·,·,·
Cc1ccc(N2CCN(C(=S)c3ccc(-c4ccccc4[N+](=O)[O-])o3)CC2)cc1,10µM,31.6µM,?,17.8µM,7.08µM,14.1µM
COC(=O)CCC(=O)OC1(C)C(=O)C2=CN(CCCCO)C(c3ccc(OC)cc3)=CC2=C(Br)C1=O (centres undefined),?,·,·,–,35µM,·
CCOc1cc(/C=C2/NC(=O)N(CC(=O)Nc3cccc(C)c3)C2=O)ccc1OCC(N)=O,–,56µM,–,–,–,–
COc1ccc(C(NC(=O)c2nc(-c3ccco3)sc2C)c2nccn2C)cc1 (centres undefined),·,·,–,·,·,·
O=C1NC2(C(=O)Nc3cccc(Cl)c3)CCC(=O)N2c2ccccc21 (centres undefined),·,·,–,·,·,·
Cc1ccc(NC(=O)CSc2nc(-c3ccccc3Cl)nc3cc(=O)[nH]n23)c(C)c1,89.1µM,–,–,·,–,–
O=C(CN1CCN(c2ccc(F)cc2)CC1)Nc1ccccc1[N+](=O)[O-],?,?,–,–,–,50µM
Cc1cc(C)cc(OCC(=O)Nc2nc(-c3cccnc3)cs2)c1,–,–,–,45µM,10µM,?
COc1ccc(OC)c(CCNC(=O)c2nc(-c3ccc(Cl)cc3)n3c2CCCCC3)c1,16µM,28µM,?,·,14µM,–
CCOc1cccc2sc(NC(=O)c3ccc(S(=O)(=O)N4CCCCC4)cc3)nc12,–,–,45µM,·,–,–
O=C1N(Cc2cccc(Cl)c2)C[C@@H]2C[C@@H](c3ccccn3)N3CCC[C@@]123,79µM,–,–,50µM,25µM,–
CCOC(=O)N1CCC(NCCNC(=O)c2cccs2)CC1,79.4µM,1.78µM,–,–,?,?
Nc1nc(CN2CCC(Cc3ccccc3)CC2)nc(Nc2ccccc2)n1,–,?,?,–,–[12.7 µM],–
Clc1ccc(SCNc2ccccc2Cl)cc1,–,–,?,44.7µM,–,–
COc1ccc(CNc2ncnc3cc(OC)c(OC)cc23)cc1,–,–[11.4 µM],–,–,40µM,–
CN1C[C@@H](NC(=O)C2CC2)C[C@H]1c1nc(-c2ccncc2)no1,·,·,–,·,·,·
COc1ccc(OC)c(-c2cc(C(=O)Nc3ccccc3C(N)=O)c3ccccc3n2)c1,·,–,–,·,·,–
CCn1c(SCc2nc3scc(-c4ccccc4)c3c(=O)[nH]2)nnc1-c1ccc(Cl)cc1,–,–,–,–,–,–
O=C(NC(=S)Nc1cccnc1Cl)c1ccco1,–,–,?,–,56µM,?
CCC(=O)N(C1CCOCC1)C1CCN(S(=O)(=O)c2ccc(F)c(C)c2)CC1,·,·,–,·,·,·
SMILES,BAZ2B block,JMJD2A Tudor,12-LOX inh,Sfp PPTase inh,G9a inh,HP1b binding inh
Cn1c(C(=O)Nc2cccc3cccnc23)c(Cl)c2ccccc21,·,·,–,·,·,·
COc1cccc(C(=O)C2COC(=O)C2)c1 (centres undefined),·,·,–,·,·,·
CCCn1c(Nc2nc3ccccc3n2C)nc2ccccc21,8.91µM,56.2µM,–,?,–,–
CCN(c1ccc(NC(=O)COC(=O)c2ccc(C)c(S(=O)(=O)N3CCOCC3)c2)cc1)C(C)C,?,22µM,–,–,4.5µM,?
CNc1cc(C)nc2c(-c3ccc(OC)c(OC)c3)c(C)nn12,·,·,–,·,·,·
CC(NCc1ccc(N(C)C)cc1)C1CC2CCC1C2 (centres undefined),?,89.1µM,?,–,50.1µM,–
CCOC(=O)C(=O)Nc1ccc(N(C)C(C)=O)cc1,·,·,–,·,·,·
CCn1cnnc1CC1CCN(C(=O)c2ccc3ccccc3n2)C1 (centres undefined),·,·,–,·,·,·
COC(=O)[C@H]1C[C@@H]1[C@H](NS(=O)(=O)c1ccccc1)c1ccccc1,–,–,–,70.8µM!,?,–
Cc1ccc(S(=O)(=O)Nc2nc3ccccc3nc2N2CCN(c3ccccc3F)CC2)cc1,?,–,–,–,–,–
CNC(=S)NNC(=O)c1ccc(C)cc1,·,·,–,·,·,·
Cc1c(-n2c(O)c(C3=c4ccccc4=NC3=O)sc2=S)c(=O)n(-c2ccccc2)n1C,–,–,–,?,45µM,–
O=C(O)c1ccc(Nc2cccc(F)c2)c([N+](=O)[O-])c1,–,–,–,–,–,–
Cc1cccc(-n2c(=S)[nH]c3c(oc4ccccc43)c2=O)c1,–,–,–,–,12.6µM,–
Cc1ccc(C2CC(=O)N3CN(Cc4ccco4)CSC3=C2C#N)cc1 (centres undefined),–,56µM,6.3µM,2.2µM,?,?
Nc1ccc(SCc2cccnc2)cc1,–,–,?,–,44.7µM,–
COc1ccc(NC(=O)Nc2sc(=S)n(C)c2C)cc1,–,–,–,20µM,50µM,–
CC12CCC(C(=O)N(CC(O)CN3CCN(Cc4ccccc4)CC3)C1=O)C2(C)C (centres undefined),?,–,?,–,–[12.7 µM],–
N#C/C(=C\c1ccc(OCc2ccc(Br)cc2)cc1)C(=O)Nc1cccc(C(=O)O)c1,56µM,40µM,–,–,?,–
CCOC(=O)c1sc2ncn(C(C)C(=O)OCC)c(=O)c2c1C (centres undefined),–,–,–,–,–,–
COC(=O)N/N=C(\C)c1ccc(OC(F)F)cc1,–,–,–,–,–,–
Cc1sc2nc(CSCC(=O)N(C)CC(=O)Nc3ccc(F)cc3)[nH]c(=O)c2c1C,–,–,–,·,50.1µM,–
CCc1ccccc1N1CC23C=CC(O2)C(C(=O)O)C3C1=O (centres undefined),–,22.4µM,–,–,–,–
COc1ccc(NC2CCCN(C(=O)c3ccc(C)nc3)C2)cc1 (centres undefined),–,–,–,–,39.8µM,–
Nc1cccc(Nc2ccccc2)c1,?,–,?,–,·,–
SMILES,BAZ2B block,JMJD2A Tudor,12-LOX inh,Sfp PPTase inh,G9a inh,HP1b binding inh
CC(C)c1noc([C@@H]2C[C@H]3C(=O)NCCCCCCN(C(=O)CCC4CCCC4)[C@H]3C2)n1,·,·,–,·,·,·
COc1ccc2[nH]cc(CCNC(=O)C3CCCCC(=O)N3Cc3ccccc3)c2c1 (centres undefined),·,·,–,·,·,·
Cc1noc(C)c1C(=O)Nc1nc2ccc(F)cc2s1,–,–,–,·,–[12.7 µM],–
CCn1nc(C)c(-c2cc(C(=O)NCC34CCC=C3N(C)C(=O)CC4)no2)c1C (centres undefined),·,·,–,·,·,·
COc1ccc(-c2sc3ccccc3c2C#CC2(O)CCCCC2)cc1,–,–,?,–,·,–
COc1ccc(NC(=O)CN(C)CC(=O)Nc2cccc(C(C)=O)c2)cc1,35µM,10µM,–,?,4.5µM,?
Cc1ccc(-n2c(C)c3c(C)nnc(C)c3c2C)cc1C,–,?,–,?,–[12.7 µM],–
O=C(N/N=C/c1cc(Br)c(O)c(Br)c1)c1cc2c(ccc3ccccc32)o1,40µM,79µM,?,?,?,?
